HCV inh: HCV inhibition; AID 651820; Potency, µM (highest dose often 41.8 µM), without a hit: top-dose activity change, negative = inhibition, actives largely listed as inhibitors; actives 3.4% (n = 340,000); Huh7.5.1 HCVcc-Cre infection, luciferase reporter, 44 h; further: potency means the concentration at half of the fitted maximal effect; on the % scale 0 is the no-effect control and ±100 the full control effect
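Cells (1,000/well) were plated 4 h before compound, then infected with HCVcc-Cre virus (~0.5 moi). After 44 h further culture, infection was read as luciferase luminescence following a 15 min substrate incubation at room temperature.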
CHX counter: affects cycloheximide protein synthesis inhibition readout, counter-screen | cell reporter, cycloheximide protein synthesis inhibition counterscreen | max response, % | actives 12% (n = 300,000) | AID 2314; in the data active means max response mostly above about 13%, no sharp cut-off; inactive means mostly below about 14%; further: read at 38.3 µM for the half of the compounds with a filed dose; 0% is about no effect
Pf growth 48h: inhibits P. falciparum growth in the first generation, 48 h; P. falciparum luciferase growth in erythrocytes, 48 h; Potency, µM (titrated, usually from 28.7 µM), for the others: top-dose activity change, negative = inhibition, usual class: inhibitors; actives 5.9% (n = 310,000); AID 504832; further: potency means the concentration at half of the fitted maximal effect; on the % scale 0 is the no-effect control and ±100 the full control effect
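Firefly luciferase activity from engineered P. falciparum reports growth; inhibitors lower the luminescent signal. Cultures contained 2% hematocrit erythrocytes at 0.1% final parasitemia.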
Pf growth 96h: P. falciparum growth inhibition at 96 hours; P. falciparum luciferase reporter growth, 96 h; Potency, µM (series often up to 28.7 µM), for the others: at the top dose activity change, negative = inhibition, hits mostly inhibitors; actives 6.9% (n = 320,000); further: potency means the concentration at half of the fitted maximal effect; on the % scale 0 is the no-effect control and ±100 the full control effect
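Plates of compound plus infected erythrocytes (2% hematocrit, 0.05% parasitemia final) incubate 96 hours, 37 C, 5% CO2. Detection reagent added; reduced luminescence from the parasites' luciferase reporter flags inhibition.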
Shiga inhibitor: inhibitors of Shiga toxin in Vero cells; Vero cells, Shiga toxin protein synthesis inhibition reporter; inhibition, % at 38.7 µM; actives 9.2% (n = 290,000); in the data active means inhibition mostly above about 28%, no sharp cut-off; inactive means mostly below about 43%; further: 0% is about no effect
AMA1-RON2 inh: AMA1-RON2 (P. falciparum) interaction inhibition | AlphaScreen AMA1-biotinylated RON2 peptide binding | Potency, µM (titrated, usually from 58.2 µM), for the others: at the highest dose activity change, negative = inhibition, most hits filed as inhibitors | actives 0.2% (n = 360,000) | AID 720542;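 further: potency means the concentration at half of the fitted maximal effect; 0% = vehicle wells and -100% = peptide control; nearly all actives have a fitted effect of over 45% in size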
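AMA1 (3D7) with his tag at 25 nM final met compounds first, then biotinylated RON2 peptide at 25 nM; detection used donor plus acceptor beads, 10 µg/mL apiece, read by AlphaScreen after 30 min at room temperature.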
Numbers without * were called inactive; [ ] = another dose, or the depositor's remark. Only some compounds are listed: those with a hit (about 21% of all), similar ones and a draw of the others. Unless noted, the call rests on the fitted dose curve; in most records, active means well fitted curve in the direction sought with a large enough effect; inconclusive means small, poorly fitted or top-dose-only effect, or another doubt; inactive means no such curve, though single readings can be large; an effect the other way counts as inactive or inconclusive.

O=C(O)c1nn(CCOc2cccc(Br)c2)c(=O)c2ccccc12 was read as HCV inh -16%, CHX counter -3, Pf growth 48h 3%, Pf growth 96h 28%, Shiga inhibitor 5 and AMA1-RON2 inh 0%.
`COc1ccc(CN(C)C(=O)c2cccc(C(=O)N(C)Cc3ccc(OC)cc3)c2)cc1` gave HCV inh 11µM*, CHX counter -4, Pf growth 48h inconclusive, Pf growth 96h inconclusive, Shiga inhibitor -5 and AMA1-RON2 inh 2%.
NNC(=O)c1ccc(Cn2cc(Br)cn2)o1 was read as HCV inh 4%, CHX counter 27*, Pf growth 48h 26%, Pf growth 96h 35%, Shiga inhibitor 61* and AMA1-RON2 inh 10%.
COC(=O)c1c(-c2c(Cl)cccc2Cl)noc1NC(=O)NN1CCCCC1 was read as HCV inh -9%, CHX counter -2, Pf growth 48h 0.33µM*, Pf growth 96h 0.26µM*, Shiga inhibitor -8 and AMA1-RON2 inh 24%.
`Nc1cc(=O)[nH]c(SCC(=O)NNC(=O)Cc2ccccc2)n1` gave HCV inh 0%, CHX counter 6, Pf growth 48h 51%, Pf growth 96h 11%, Shiga inhibitor 20 and AMA1-RON2 inh 88%.
Screening O=C(c1ccc(F)cc1)N1CCCC(c2nc(-c3ccncc3)no2)C1 (centres undefined) returned HCV inh inconclusive, Pf growth 48h 5%, Pf growth 96h 21% and AMA1-RON2 inh 1%.
Screening COCCCNC(=O)c1ccc(-n2nc(C(F)(F)F)cc2-c2cccs2)cc1 returned HCV inh 7%, CHX counter 5, Pf growth 48h 12µM*, Shiga inhibitor -16 and AMA1-RON2 inh 0%.
CN1CCN(c2nc3c(c(=O)[nH]c(=O)n3C)n2CCCSc2nnnn2-c2ccccc2)CC1 was read as HCV inh 11%, CHX counter 6, Pf growth 48h inconclusive, Pf growth 96h 9.3µM*, Shiga inhibitor 10 and AMA1-RON2 inh -7%.
For Cc1ccnc(NC(=O)c2cccc3ccccc23)c1 the results were HCV inh -6%, CHX counter 49*, Pf growth 48h 47%, Pf growth 96h 65%, Shiga inhibitor 77* and AMA1-RON2 inh 7%.
`Cc1ccc(NC(=O)CN(C)C(=O)COC(=O)C2=COCCO2)cc1` gave HCV inh -25%, Pf growth 48h inconclusive, Pf growth 96h 17% and AMA1-RON2 inh 11%.
`CCOC(=O)N/N=C\c1cccc(OC)c1OC/C=C/c1ccccc1` gave HCV inh -3%, CHX counter 16, Pf growth 48h inconclusive, Pf growth 96h inconclusive, Shiga inhibitor 34* and AMA1-RON2 inh 1%.
`O=c1[nH][nH]c2c1[C@H](CCc1cccc(Cl)c1)O[C@H](C1CCCC1)C2` gave AMA1-RON2 inh 92%.
`O=C(Cn1c(C(=O)N2CCc3ccccc3C2)cc2sccc21)c1ccccc1` gave HCV inh 1%, CHX counter -3, Pf growth 48h 15µM*, Pf growth 96h -5%, Shiga inhibitor -4 and AMA1-RON2 inh -21%.
c1cc(-c2nc3cc(Cc4ccc5oc(-c6ccncc6)nc5c4)ccc3o2)ccn1 was read as HCV inh 1%, CHX counter -3, Pf growth 48h 6%, Pf growth 96h 12% and Shiga inhibitor -5.
Screening O=C1[C@H]2[C@@H](c3ccccc3)N[C@]3(CCCN(Cc4ccc(Br)cc4)C3=O)[C@H]2C(=O)N1Cc1ccccc1 returned AMA1-RON2 inh -6%.
`O=C(NN=Cc1ccc(F)c(F)c1)c1ccc(NS(=O)(=O)c2cccs2)cc1` gave HCV inh 38% and AMA1-RON2 inh 26%.
`CCN(CC)CCNC1=NCCn2c1cc1cc(OC)ccc12` gave HCV inh 6.3µM*, CHX counter -2, Pf growth 96h inconclusive, Shiga inhibitor -16 and AMA1-RON2 inh -11%.
For COc1ccc(CNC(=O)CS(=O)Cc2nc(-c3ccccc3C)oc2C)cc1 (centres undefined) the results were HCV inh -15%, CHX counter -4, Pf growth 96h 10%, Shiga inhibitor -15 and AMA1-RON2 inh -6%.
For Cc1ccccc1CN1C(=O)CN(S(C)(=O)=O)CC1(C)C(=O)Nc1ccc2c(c1)OCCO2 (centres undefined) the results were AMA1-RON2 inh -9%.
Oc1ccc(C[C@H]2CN([C@@H](Cc3ccccc3)CN3CCC[C@@H]3CN3C(=S)NC[C@@H]3Cc3ccccc3)C(=S)N2CC2CCCCC2)cc1 was read as AMA1-RON2 inh 14%.
`COc1ccccc1C(=O)NNC(=O)c1cccc(O)c1` gave HCV inh 15%, CHX counter 23*, Pf growth 48h 163%, Pf growth 96h 6.6µM*, Shiga inhibitor 21 and AMA1-RON2 inh -4%.
COc1ccc(-c2[nH]ncc2CNCCCSC)cc1F was read as HCV inh 9%, CHX counter 1, Pf growth 48h -3%, Pf growth 96h 5.2µM*, Shiga inhibitor -10 and AMA1-RON2 inh 0%.
For COC(=O)[C@H](CC(C)C)N(Cc1ccccc1)S(=O)(=O)N(Cc1ccc(OC)cc1)[C@@H](CC(C)C)C(=O)OC the results were HCV inh -8%[8.37 µM] and AMA1-RON2 inh -21%.
CC1(C)CC(N2CCCC2)=CC(=[N+]2CCCCC2)C1 was read as HCV inh -26%, CHX counter 3, Pf growth 48h 0.83µM*, Pf growth 96h inconclusive, Shiga inhibitor -7 and AMA1-RON2 inh -3%.
NCc1cc2c3c(c1)CCCN3CCC2 was read as HCV inh 6%, CHX counter -9, Pf growth 48h -6%, Pf growth 96h 7.4µM*, Shiga inhibitor -16 and AMA1-RON2 inh 17%.
For CCOc1c(Br)cc(CNc2ccc(N3CCOCC3)cc2)cc1OC the results were HCV inh inconclusive, CHX counter -2, Pf growth 48h -12%, Pf growth 96h inconclusive, Shiga inhibitor -11 and AMA1-RON2 inh -24%.
C#CCOCCOCCOCCNc1nc(N2CCN(C(=O)[C@H]([C@@H](C)CC)n3cc(CCCCN)nn3)CC2)nc(N2CCN(C(=O)[C@H](C)n3cc(CCCN=C(N)N)nn3)CC2)n1 was read as HCV inh 12%, Pf growth 48h inconclusive, Pf growth 96h 4% and AMA1-RON2 inh -1%.
For COC(=O)c1cccc(NC(=O)COc2cccc([N+](=O)[O-])c2)c1 the results were HCV inh inconclusive, CHX counter 16*, Pf growth 48h 81%, Pf growth 96h -1%, Shiga inhibitor 23 and AMA1-RON2 inh -1%.
